The structures appear in SMILES notation. Several values for one entry are separate records, joined by “and”; a condition that tells them apart may be missing. Identical values can stand only once. Results filed as inconclusive are left out. Activity calls are given as the source filed them. Unless noted, calls come from the whole dose curve; as a rule, active = well fitted curve in the direction sought with a large enough effect; inconclusive = small, poorly fitted or top-dose-only effect, or another doubt; inactive = no such curve, though single readings can be large; an effect the other way counts as inactive or inconclusive.

Experiment [1] concerns the target Arylsulfatase A (Homo sapiens) (UniProt P15289). The experiment is described as follows: qHTS screen for enhancers of Arylsulfatase A (ASA1): LOPAC Validation Assay (AID 720538). Note: potency is the fitted concentration of half-maximal effect. The text has this:
Lysosomal storage diseases (LSDs) are caused by genetic mutations in genes encoding proteins important for normal lysosomal function. In affected patients, symptoms are usually not manifested unless the mutations result in more than 90% reduction of enzymatic activity of a specific lysosomal enzyme. […] Small molecules could function as enzyme enhancement agents by binding to and stabilizing mutant misfolded proteins in the endoplasmic reticulum (ER), allowing them to evade the ER associated degradation (ERAD), and eventually reach the lysosome. Moreover, small molecules is hypothesized to be able to enhance the residual activity of deficient lysosomal enzyme by either interacting directly with the mutant enzyme or indirectly by acting in different cellular pathways; resulting to increased levels of the mutant and partially functional protein in the lysosomal compartment.
A cell based assay in 1536 well plate format was developed to evaluate activity of the lysosomal sulfatase ASA1 enzyme. ASA1 is deficient in metachromatic leukodystrophy (MLD), an LSD characterized by progressive neurodegeneration for which specific treatment is not available. Compounds that are active may therefore have some therapeutic application for this disease. This assay was used to validate the ASA1 qHTS using the Sigma LOPAC library. In this assay increase in signal = enhanced ASA1 activity. Activation is the desired outcome for this assay.
NIH Chemical Genomics Center [NCGC]
NIH Molecular Libraries Probe Centers Network [MLPCN]
Assay Submitter (PI): Gustavo Maegawa, Johns Hopkins University School of Medicine
[2] Gieselmann V, et al. Acta Paediatr Suppl. 2008; 97: 15-21
Four microliter (~8,000 cells/well) of SV40-transformed skin fibroblasts from an MLD patient (ASA-I179S) were seeded into a 1,536 solid white plate. Cells were left to adhere for 6 hrs, followed by addition of 23 nL of compounds. Cells were incubated with compounds for 48h at 37 degree C and 5% CO2. Four microliter of 1 mM pNCS substrate/lysis buffer (0.5mM pNCS final concentration) was added and incubated for 14h at room temperature. To stop the reaction, […] of 5 N of NaOH (1N NaOH final concentration) was then added and fluorescence was measured using the ViewLux plate reader (Ex=525 nm; Em=598 nm).

A short description of experiment [2]: qHTS assay for small molecule antagonists of the retinoid-related orphan receptor gamma (ROR-gamma) signaling pathway - cell viability counter screen (AID 720652; active = well fitted curve in the direction sought with a large enough effect in the repeat runs; an effect the other way counts as inactive or inconclusive;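 note: compound exposure lasted 16 hr before ATP read; % is set by controls: 0 for no effect and ±100 for the full control effect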). A digest of the protocol: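 Cytotoxicity is quantified via intracellular ATP (CellTiter-Glo luminescence) in doxycycline-induced CHO ROR response element-luciferase reporter cells treated with compound for 16 hr at 37 C, 5% CO2.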
A general note: Quantitative high-throughput screening tests each substance at several concentrations.

Experiment [3] is described as follows: qHTS assay for small molecule agonists of the antioxidant response element (ARE) signaling pathway measured by Nrf2-dependant transcriptional activity - cell viability counter screen (AID 720653; active = well fitted curve in the direction sought with a large enough effect in the repeat runs; an effect the other way counts as inactive or inconclusive; note: % is set by controls: 0 for no effect and ±100 for the full control effect). As to conditions: ARE-bla HepG2 viability, CellTiter-Glo ATP luminescence, 16 h; stronger effect = lower value. Summed up: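 ARE-bla HepG2 cells (2,000/well) rested 5 hrs at 37C/5% CO2, then exposed to compounds in DMSO for 16 hrs. Viability was read in the same wells as intracellular ATP by luminescence, 30 min at room temperature after reagent addition.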

Experiment [4] is described as follows: qHTS Assay for Identifying Gametocytocidal Compounds (AID 743244).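 For max response: % is set by controls: 0 for no effect and ±100 for the full control effect; actives lower the fluorescent signal which means gametocytes are killed.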 Note: potency is the fitted concentration of half-maximal effect. As to conditions: P. falciparum 3D7 stage III-V gametocytes, alamarBlue, 72 h; max response: stronger effect = lower value. A digest of the protocol:
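Fluorescence at Ex 525/Em 598 nm, recorded 24 h after alamarBlue addition, reports residual metabolic activity of 3D7 gametocytes (stages III–V) following 72 h compound exposure at 37 °C, 5% CO2.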

Experiment [5] is described as follows: qHTS assay for cell viability of HEK293 cells (AID 743288). Note: % is set by controls: 0 for no effect and ±100 for the full control effect; nearly all actives have a fitted effect of over 50% in size. Particulars: ATP luminescence (CellTiter-Glo), 18 h; max response: stronger effect = lower value. A digest of the protocol: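 Total intracellular ATP, measured with a luciferase-coupled reagent, indicates the number of viable HEK293 cells. Exposure to test chemicals lasts 18 h at 37 C in 1,536-well format at 2,000 cells/well.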

A short description of experiment [6]: qHTS assay for cell viability of the p53RE-bla HCT-116 cell line (AID 743292). Note: % is set by controls: 0 for no effect and ±100 for the full control effect; nearly all actives have a fitted effect of over 55% in size. Summed up:
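ATP-based luminescence, 16 h compound exposure at 37 C, p53RE-bla HCT-116 cells at 4,000/well.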

Experiment [7] in a line: qHTS assay for small molecule agonists of the antioxidant response element (ARE) signaling pathway measured by Nrf2-dependant transcriptional activity (AID 720636; active = well fitted curve in the direction sought with a large enough effect in the repeat runs; an effect the other way counts as inactive or inconclusive;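 note: HepG2 cells with an ARE-driven luciferase reporter; % of control where 0% means no effect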). Summed up: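 Nrf2-dependent transcription is measured in ARE-luc HepG2 cells: compound is applied for 16 hr at 37 C after a 6 hr attachment period, and luciferase activity is quantified by luminescence using ONE-Glo.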

The target of experiment [8] is Hexokinase-4 (Homo sapiens) + Glucokinase regulatory protein (Homo sapiens) (UniProt P35557+Q14397). Nature of the experiment: qHTS assay for inhibitors of recombinant human GCK-GKRP interaction: Diaphorase-coupled assay (AID 743205). Summed up:
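A kinetic fluorescence read (Ex 525/Em 590 nm, every minute for 30 minutes) tracked resorufin from a G6PDH-diaphorase coupled GCK reaction. It contained 10 nM GST-GCK, 10 nM FLAG-GKRP, 5 mM glucose, 0.4 mM ATP in Hepes pH 7.6. Normalized to with/without-enzyme DMSO controls.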

A short description of experiment [9]: qHTS profiling of the MIPE4 collection as inhibitors of Plasmodium falciparum (3D7) proliferation (AID 743344; call rule not given here;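 note: scaled between DMSO vehicle wells and 0.29 µM artemisinin as full inhibition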). As to conditions: P. falciparum 3D7 in erythrocytes, SYBR Green DNA fluorescence, 72 h; at 28.5 µM (top of the series). Summed up: (§1)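 Erythrocytes infected with P. falciparum (0.3% parasitemia, 2.5% hematocrit) incubated with compounds 72 h at 37 C, 5% CO2. Lysis with saponin/Triton buffer containing SYBR Green I, overnight at room temperature in the dark; DNA fluorescence (485/535 nm) normalised to 0.29 uM artemisinin and DMSO.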

A short description of experiment [10]: qHTS profiling of the MIPE4 collection as inhibitors of Plasmodium falciparum (DD2) proliferation (AID 743345; call rule not given here). As to conditions: P. falciparum Dd2 in erythrocytes, SYBR Green DNA, 72 h; at 28.5 µM (top of the series). A digest of the protocol: as §1

Chain of Arylsulfatase A (Homo sapiens) (P15289 whole entry, looked up): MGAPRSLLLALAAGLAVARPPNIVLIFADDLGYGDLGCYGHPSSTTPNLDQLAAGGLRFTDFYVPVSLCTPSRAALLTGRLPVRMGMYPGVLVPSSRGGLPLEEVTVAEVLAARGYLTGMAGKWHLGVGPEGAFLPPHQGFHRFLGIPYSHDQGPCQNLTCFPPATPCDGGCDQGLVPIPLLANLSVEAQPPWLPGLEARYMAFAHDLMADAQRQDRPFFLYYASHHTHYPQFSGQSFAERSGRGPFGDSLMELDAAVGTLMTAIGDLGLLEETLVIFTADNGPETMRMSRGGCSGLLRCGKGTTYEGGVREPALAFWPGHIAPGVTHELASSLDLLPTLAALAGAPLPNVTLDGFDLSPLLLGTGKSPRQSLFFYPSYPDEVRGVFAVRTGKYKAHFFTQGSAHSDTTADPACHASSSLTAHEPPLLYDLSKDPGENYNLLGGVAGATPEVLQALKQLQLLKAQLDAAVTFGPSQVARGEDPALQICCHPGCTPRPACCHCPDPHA
Chain of Hexokinase-4 (Homo sapiens) + Glucokinase regulatory protein (Homo sapiens) (P35557 whole entry, looked up): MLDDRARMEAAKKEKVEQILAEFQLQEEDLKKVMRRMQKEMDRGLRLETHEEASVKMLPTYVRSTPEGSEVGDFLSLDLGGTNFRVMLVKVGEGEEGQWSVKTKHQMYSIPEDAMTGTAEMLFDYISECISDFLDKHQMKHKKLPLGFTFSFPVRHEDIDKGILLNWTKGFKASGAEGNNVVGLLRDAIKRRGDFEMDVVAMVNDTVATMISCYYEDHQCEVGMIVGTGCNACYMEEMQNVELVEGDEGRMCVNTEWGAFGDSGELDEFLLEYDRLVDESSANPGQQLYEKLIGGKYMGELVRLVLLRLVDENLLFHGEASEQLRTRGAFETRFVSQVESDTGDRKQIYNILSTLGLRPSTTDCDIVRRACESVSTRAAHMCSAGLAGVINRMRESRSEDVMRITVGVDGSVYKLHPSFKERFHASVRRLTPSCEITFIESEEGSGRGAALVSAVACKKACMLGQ
Chain of Hexokinase-4 (Homo sapiens) + Glucokinase regulatory protein (Homo sapiens) (Q14397 whole entry, looked up): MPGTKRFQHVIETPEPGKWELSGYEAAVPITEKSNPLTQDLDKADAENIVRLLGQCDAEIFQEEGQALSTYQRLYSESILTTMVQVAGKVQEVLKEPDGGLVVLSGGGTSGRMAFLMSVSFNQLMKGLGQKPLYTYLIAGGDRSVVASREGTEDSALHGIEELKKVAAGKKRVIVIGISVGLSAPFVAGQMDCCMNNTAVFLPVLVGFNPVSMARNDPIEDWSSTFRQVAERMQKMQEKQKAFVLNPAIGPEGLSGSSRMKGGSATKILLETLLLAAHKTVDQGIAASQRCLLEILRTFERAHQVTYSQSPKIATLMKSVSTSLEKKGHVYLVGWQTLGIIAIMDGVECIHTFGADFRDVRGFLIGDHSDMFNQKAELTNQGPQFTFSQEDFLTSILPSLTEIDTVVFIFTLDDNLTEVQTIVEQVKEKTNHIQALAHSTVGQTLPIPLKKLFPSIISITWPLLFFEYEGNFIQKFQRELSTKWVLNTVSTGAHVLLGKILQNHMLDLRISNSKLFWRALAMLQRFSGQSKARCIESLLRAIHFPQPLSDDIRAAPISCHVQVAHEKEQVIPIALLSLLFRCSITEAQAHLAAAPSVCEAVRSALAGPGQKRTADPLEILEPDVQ

For the compound `Brc1c(NC2=NCCN2)ccc2nccnc12`, the Potency result in [1] was “inactive”.
As to `CNC(=O)Oc1cccc2ccccc12`, the Potency result in experiment [2] was “inactive”. Besides, the max response was 6.76% (inactive) and -21.4% (inactive) in experiment [3]; -4.95% (inactive) and -11.8% (inactive) in [5]. Moreover, in experiment [4], the Potency is 35.5 µM (active). For the same compound, in [6], the compound was classed as inactive.
On to `COP(=S)(OC)Oc1ccc(Sc2ccc(OP(=S)(OC)OC)cc2)cc1`, for which the max response is -17.2% (inactive) in experiment [3], 1.05% (inactive) in experiment [4] and -12.2% (inactive) in experiment [5]. Besides, the compound was called inactive in experiment [6].
Turning to `C[N+](C)(C)CCCCCCCCCC[N+](C)(C)C`, the Potency in [1] was 2.69 µM (active). The max response in [4] is -0.962% (inactive).
Take `CC(=O)[C@@]1(O)CC[C@H]2[C@@H]3CCC4=CC(=O)CC[C@]4(C)[C@H]3CC[C@@]21C`: the Potency result in experiment [1] was “inactive”.
Take `Oc1ccc(Cl)cc1Cc1cc(Cl)ccc1O`: in [7], the Potency result is “inactive”. For the same compound, the max response in experiment [3] is -12% (inactive).
For `Cc1ccc(N=CN(C)C=Nc2ccc(C)cc2C)c(C)c1`, in experiment [7], the Potency result was “inactive”. The values for the max response in experiment [3], in experiment [4] and in experiment [5] were -11.3% (inactive), 9.43% (inactive) and -16.1% (inactive), respectively. Further, the compound was classed as inactive in [6].
On to `O=C(NC(=O)c1c(F)cccc1F)Nc1cc(Cl)c(OC(F)(F)C(F)C(F)(F)F)cc1Cl` (stereo unspecified), for which the Potency result in [7] was “inactive”. Moreover, the max response was -21.7% (inactive) in experiment [3], 13.1% (inactive) in [4] and -27.8% (inactive) in experiment [5]. In addition, the compound was classed as inactive in experiment [6].
With `CCOC(=O)Nc1ccc(NCc2ccc(F)cc2)nc1N`, in [1], the Potency entry is “inactive”. Also, in experiment [8], the result was inactive. Further, in experiment [4], the Potency is 3.55 µM (active). Moreover, the parasite growth, % of DMSO control in experiment [9] was found to be 40.6%. In experiment [10], this compound yielded a parasite growth remaining, % of DMSO control (lower = more inhibition) of 90%.
`Oc1c(Br)cc(Br)cc1Br`: the Potency result in experiment [7] and in [2] was “inactive” throughout. Also, the max response in experiment [3] is -5.17% (inactive) and -2.6% (inactive); in [4], -0.35% (inactive); in [5], -15.1% (inactive) and -2.12% (inactive). Moreover, in experiment [6], the outcome was inactive.

The values above are taken from PubChem BioAssay (NCATS).
